# According to the supplement of paper PMC7595190:
# Unmarked numbers belong to inactive results.
# Tests used:
# Test in all cases: CellTox Green cytotoxicity fluorescence relative to DMSO vehicle (fold of vehicle RFU); higher = more cell death (loss of membrane integrity), active = 2 or more
# CMK = system: CMK
# In short: (§1)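 Three cell lines, MV4-11, CMK and Kasumi-1, were seeded at 4.0 × 10^4 cells per well into 96-well black optical-bottom plates containing CellTox Green reagent from the start. Compounds from the Selleckchem apoptosis library were diluted in DMSO, added one at a time at final 0.01, 0.1 or 1 µM with 0.1% DMSO as vehicle, and incubated at 37 °C in 5% CO2. Readings at 24, 48 and 72 h used excitation at 485 nm and emission at 520 nm. Values give cytotoxicity, taken as loss of membrane integrity, as fluorescence in fold of the DMSO vehicle.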
# Kasumi-1 = system: Kasumi-1
# In short: as §1
# MV4-11 = system: MV4-11
# In short: as §1
Compound,"CellTox Green cytotoxicity fluorescence (CMK; 0.01 µM, 24 h)","CellTox Green cytotoxicity fluorescence (CMK; 0.01 µM, 48 h)","CellTox Green cytotoxicity fluorescence (CMK; 0.01 µM, 72 h)","CellTox Green cytotoxicity fluorescence (CMK; 0.1 µM, 24 h)","CellTox Green cytotoxicity fluorescence (CMK; 0.1 µM, 48 h)","CellTox Green cytotoxicity fluorescence (CMK; 0.1 µM, 72 h)","CellTox Green cytotoxicity fluorescence (CMK; 1 µM, 24 h)","CellTox Green cytotoxicity fluorescence (CMK; 1 µM, 48 h)","CellTox Green cytotoxicity fluorescence (CMK; 1 µM, 72 h)","CellTox Green cytotoxicity fluorescence (Kasumi-1; 0.01 µM, 24 h)","CellTox Green cytotoxicity fluorescence (Kasumi-1; 0.01 µM, 48 h)","CellTox Green cytotoxicity fluorescence (Kasumi-1; 0.01 µM, 72 h)","CellTox Green cytotoxicity fluorescence (Kasumi-1; 0.1 µM, 24 h)","CellTox Green cytotoxicity fluorescence (Kasumi-1; 0.1 µM, 48 h)","CellTox Green cytotoxicity fluorescence (Kasumi-1; 0.1 µM, 72 h)","CellTox Green cytotoxicity fluorescence (Kasumi-1; 1 µM, 24 h)","CellTox Green cytotoxicity fluorescence (Kasumi-1; 1 µM, 48 h)","CellTox Green cytotoxicity fluorescence (Kasumi-1; 1 µM, 72 h)","CellTox Green cytotoxicity fluorescence (MV4-11; 0.01 µM, 24 h)","CellTox Green cytotoxicity fluorescence (MV4-11; 0.01 µM, 48 h)","CellTox Green cytotoxicity fluorescence (MV4-11; 0.01 µM, 72 h)","CellTox Green cytotoxicity fluorescence (MV4-11; 0.1 µM, 24 h)","CellTox Green cytotoxicity fluorescence (MV4-11; 0.1 µM, 48 h)","CellTox Green cytotoxicity fluorescence (MV4-11; 0.1 µM, 72 h)","CellTox Green cytotoxicity fluorescence (MV4-11; 1 µM, 24 h)","CellTox Green cytotoxicity fluorescence (MV4-11; 1 µM, 48 h)","CellTox Green cytotoxicity fluorescence (MV4-11; 1 µM, 72 h)"
c1ccc2c(CCNc3ccc(Nc4ccncc4)cc3)c[nH]c2c1 [Serdemetan],0.966,0.966,0.987,0.95,0.971,1.05,0.925,1.67,2.28 (active),0.983,0.933,0.904,0.969,0.964,0.955,1.01,1.45,1.77,0.97,0.948,0.953,0.929,0.918,0.946,1.21,3.08 (active),3.17 (active)
CCCCCCCCCCCC1=C(O)C(=O)C=C(O)C1=O [Embelin],1.03,1.04,1.09,0.994,0.99,0.973,0.986,1.04,1.05,0.991,0.988,0.992,1.01,0.999,0.996,1.02,1.03,1.04,1.01,1,1,1,0.999,1,1.02,1,1.01
C=CC(=O)N1CC(=Cc2ccc([N+](=O)[O-])cc2)C(=O)C(=Cc2ccc([N+](=O)[O-])cc2)C1,0.921,0.908,0.929,1.13,1.16,1.07,2.14 (active),3.36 (active),2.48 (active),1.01,0.937,0.951,1.01,1.05,1.04,1.25,1.78,1.95,0.967,0.965,0.983,1.11,1.66,1.78,1.68,2.12 (active),1.92
O=C(O)CSc1cc(NS(=O)(=O)c2ccc(Br)cc2)c2ccccc2c1O,0.973,0.966,0.955,0.961,0.961,0.969,0.984,1.03,1.03,1.05,0.997,1.01,0.985,0.972,0.997,0.98,1.03,1.08,0.99,0.983,0.99,0.988,0.985,0.989,0.983,0.997,1.03
